In the library only some 14% were active in any assay of this set; here they are far more common.
Cycloheximide cs: counter-screen hit for Shiga toxin inhibitors, cycloheximide | cell reporter, cycloheximide protein synthesis inhibition counterscreen | max response, % | actives 12% (n = 300,000); in the data active = max response mostly above about 13%, no sharp cut-off; inactive = mostly below about 14%; note: read at 38.3 µM for the half of the compounds with a filed dose
Shiga toxin inh: blocks Shiga toxin action in Vero cells. Vero cells, Shiga toxin protein synthesis inhibition reporter. inhibition, % at 38.7 µM. actives 9.2% (n = 290,000); in the data active = inhibition mostly above about 28%, no sharp cut-off; inactive = mostly below about 43%
LmPK inhibitor: inhibitors of Leishmania mexicana pyruvate kinase; Potency, µM (series often up to 57.5 µM), hits mostly inhibitors; actives 0.37% (n = 290,000); purified LmPK, Kinase-Glo ATP luminescence, 1 h; Q27686; AID 1721
Target sequence (Q27686 whole entry, looked up): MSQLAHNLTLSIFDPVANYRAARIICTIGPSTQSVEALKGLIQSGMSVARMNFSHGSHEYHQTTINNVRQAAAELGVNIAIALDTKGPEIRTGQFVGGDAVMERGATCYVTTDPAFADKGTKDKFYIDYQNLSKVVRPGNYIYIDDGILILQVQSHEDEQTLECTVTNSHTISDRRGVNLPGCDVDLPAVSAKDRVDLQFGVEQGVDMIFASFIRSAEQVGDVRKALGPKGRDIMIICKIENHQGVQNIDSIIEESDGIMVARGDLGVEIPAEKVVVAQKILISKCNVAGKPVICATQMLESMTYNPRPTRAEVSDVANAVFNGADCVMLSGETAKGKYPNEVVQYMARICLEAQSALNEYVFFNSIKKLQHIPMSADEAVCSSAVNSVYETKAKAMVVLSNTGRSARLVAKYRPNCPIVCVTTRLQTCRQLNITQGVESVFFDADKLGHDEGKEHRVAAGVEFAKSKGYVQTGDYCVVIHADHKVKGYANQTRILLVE
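ATP generated from ADP (0.1 mM) and PEP (0.5 mM) by 0.1 nM LmPK over 1 h at room temperature (pH 7.2 imidazole buffer) was detected by coupled luciferase luminescence. Values were normalized to uninhibited and no-enzyme wells.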
NS1 function inh: inhibitors of influenza NS1 protein function | Potency, µM (doses to about 46.1 µM) | actives 0.4% (n = 270,000); calls by dose curve; note: actives are rising curves; nearly all actives have a fitted effect of over 50% in size
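In this qHTS, NS1 from influenza A is expressed in budding yeast, where it slows growth. Cells are switched from glucose to 2% galactose medium (pH 6.0, -URA), treated with compound, and growth recovery is read at OD600.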
Giardia FBPA inh-1: Giardia lamblia aldolase inhibition; actives 0.71% (n = 290,000); A8B2U2; Potency, µM (doses to about 59.6 µM), actives largely listed as inhibitors; purified Giardia FBPA; note: nearly all actives have a fitted effect of over 55% in size
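Giardia FBPA (40 nM reagent) was preincubated 10 min at RT with compound (up to 57.5 uM final), then substrate plus GAPDH/TPI/NAD/arsenate coupling system with diaphorase/resazurin was added; resorufin fluorescence (525/598 nm) was read after 20 min.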
Giardia growth: blocks growth of Giardia lamblia trophozoites; Giardia lamblia trophozoite growth inhibition; actives 5% (n = 1,500); shares compounds with Giardia FBPA inh-1; Potency, µM (highest dose often 57.5 µM), usual class: inhibitors;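 note: trophozoites exposed to compound for 48 h at 37 °C; nearly all actives have a fitted effect of over 70% in size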
Mammal cell tox: mammalian cytotoxicity of Giardia aldolase inhibitor hits. shares compounds with Giardia FBPA inh-1. mammalian cell viability counter-screen, qHTS. Potency, µM (highest dose often 57.5 µM), usual class: inhibitors. actives 4% (n = 1,500);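 note: Chinese hamster ovary cells used as mammalian cytotoxicity surrogate; viability measured as cellular ATP by luminescence; compound exposure lasted 48 h before reading; nearly all actives have a fitted effect of over 60% in size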
Giardia FBPA inh-2: confirmation of Giardia fructose-bisphosphate aldolase inhibitors. shares compounds with Giardia FBPA inh-1. purified Giardia aldolase enzyme activity, qHTS. Potency, µM (top dose mostly 57.5 µM), usual class: inhibitors. actives 5% (n = 1,500); note: nearly all actives have a fitted effect of over 45% in size
Rabbit aldolase: rabbit FBP aldolase inhibition by Giardia aldolase hits | shares compounds with Giardia FBPA inh-1 | Rabbit muscle FBPA enzyme inhibition, selectivity counter-screen | Potency, µM (top dose mostly 57.5 µM), usual class: inhibitors | actives 4% (n = 1,500); note: nearly all actives have a fitted effect of over 60% in size
GAPDH coupling: counter-screen for Giardia aldolase inhibitors: GAPDH coupling enzyme; actives 6% (n = 1,500); shares compounds with Giardia FBPA inh-1; Potency, µM (series often up to 57.5 µM), hits mostly inhibitors; AID 2795; GAPDH coupling enzyme counterscreen, biochemical, qHTS; note: nearly all actives have a fitted effect of over 55% in size
Hits are given with their value; i = inactive; ? = inconclusive; nt = no result shown; [ ] = another dose, or the depositor's remark. Unless noted, calls come from the whole dose curve; as a rule, active = well fitted curve in the direction sought with a large enough effect; inconclusive = small, poorly fitted or top-dose-only effect, or another doubt; inactive = no such curve, though single readings can be large; an effect the other way counts as inactive or inconclusive.

SMILES	Cycloheximide cs	Shiga toxin inh	LmPK inhibitor	NS1 function inh	Giardia FBPA inh-1	Giardia growth	Mammal cell tox	Giardia FBPA inh-2	Rabbit aldolase	GAPDH coupling
COC(=O)c1cccc(C23CC4(C2)[C@H](CN(C)[C@@H]4c2ccccc2)C3c2ccc(Cl)nc2)c1 (some centres undefined)	nt	nt	nt	nt	i	nt	nt	nt	nt	nt
N#CCCN(Cc1ccccc1)C(=S)NC(=O)c1ccccc1	i	i	?	i	15.8µM	i	i	i	i	i
Nc1ccccc1SCC(=O)Nc1nccs1	i	i	i	i	i	nt	nt	nt	nt	nt
Oc1ccc(C(=S)N2CCN(Cc3ccccc3)CC2)cc1	i	i	i	i	17.7µM	i	i	i	i	i
CSCC[C@H](NC(=O)c1ccc(NC[C@@H](N)CS)cc1-c1ccccc1)C(=O)O	i	i	nt	nt	i	nt	nt	nt	nt	nt
COC(=O)[C@@H](N)CS	i	i	i	i	15.8µM	i[10.4 µM]	i	i	i	i
COc1ccc(Cl)cc1NC(=O)CN(C)C1CCCCC1	i	i	i	i	i	nt	nt	nt	nt	nt
Cc1cccc(OCCSc2nc(N)cc(N)n2)c1	20	45	i	i	16µM	i	i	i	i	i
COC(=O)c1cc(OC)c(OC)cc1NC(=S)NC(=O)c1ccco1	i	i	i	i	12.6µM	i	i	i	i	i
CCCCCC1=C2CNC(CCC)(C(=O)OC)C=C2C(C)C1=O (centres undefined)	nt	nt	nt	nt	i	nt	nt	nt	nt	nt
O=C(NNc1ccccc1F)c1ccccc1	i	i	i	i	i	nt	nt	nt	nt	nt
CCCc1nc2ccccc2c(NC(=O)CN(CC)CC)c1CC	i	i	i	nt	15.8µM	i[10.4 µM]	i	i	i	i
CCCCCCCCCCCCCCCCOCC(CO)OC (centres undefined)	nt	nt	nt	nt	i	nt	nt	nt	nt	nt
CN(CCOc1ccccc1)CC(=O)Nc1ccc(Cl)cc1[N+](=O)[O-]	i	i	i	nt	22µM	?	i	i	i	i
N#C/C(=C(/O)COC(=O)c1cccnc1Cl)c1nc2ccccc2[nH]1	i	i	i	i	17.7µM	i	i	i	i	i
C[N+](C)(C)CC#CCOC(=O)Nc1cccc(Cl)c1	nt	nt	nt	i	i	nt	nt	nt	nt	nt
COCCNC(=S)NNc1cccc(C(=O)O)c1	i	66	i[11.5 µM]	nt	8.9µM	i	i	i	i	i
CCOC(=O)c1c(C)[nH]c(C(=O)NCCc2ccc(OC)c(OC)c2)c1C	i	i	i	i	i	nt	nt	nt	nt	nt
CCNC(=S)N1CCN(Cc2ccccc2)CC1	i	i	i	i	?	nt	nt	nt	nt	nt
O=C(Nc1ccccc1C(=O)NC(Cc1ccccc1)C(=O)O)c1ccco1 (centres undefined)	i	i	i	i	i	nt	nt	nt	nt	nt
Cc1c(CCO)c(=O)n2c([nH]c3ccccc32)c1C#N	i	i	i	i	25.1µM	i	i	i	i	i
CSc1nsc(SCC(=O)N2CCc3ccccc32)n1	i	i	i	i	i	nt	nt	nt	nt	nt
O=C(Nc1nccc(-c2cccs2)n1)c1ccccc1Cl	31.7	53.2	i	i	7.92µM	i	i	25.1µM	25.1µM	15.8µM
Clc1ccc2c(N3CCC(CCC4CCN(c5ncnc6cc(Cl)ccc56)CC4)CC3)ncnc2c1	nt	nt	nt	i	nt	nt	nt	nt	nt	nt
Cc1nnc(NC(=O)CSc2nnc(CC(=O)Nc3ccccc3F)n2C)s1	i	i	i	i	?	nt	nt	nt	nt	nt
CCCn1cnc2c(=S)nc(N)[nH]c21	i	i	i	i	4.46µM	i	i	?	i	i
CN(C)C(=O)CNc1n[nH]c(=S)[nH]c1=O	i	i	i	i	15.8µM	?	i	i	i	i
N#CCC(=O)Nn1c(=S)[nH]c2ccccc2c1=O	i	i	i	nt	3.54µM	i	i	i	i	i
COc1ccccc1-n1c(-c2cc(-c3ccc(F)cc3)n[nH]2)n[nH]c1=S	i	i	i	i	i	nt	nt	nt	nt	nt

Screening data: PubChem BioAssay, National Center for Advancing Translational Sciences (NCATS)
